Screens (PubChem)
Sampled rows, rich in hits. Any-hit rate of the full collection: about 21%.
CHX counter = Cycloheximide Counterscreen for Small Molecule Inhibitors of Shiga Toxin | max response, % | 300,000 tested, 12% active | cell reporter, cycloheximide protein synthesis inhibition counterscreen | AID 2314, 2010; in the data active = max response mostly above about 13%, no sharp cut-off; inactive = mostly below about 14%; note: read at 38.3 µM for the half of the compounds with a filed dose; 0% is about no effect
Sm TGR inh = qHTS Assay for the Inhibitors of Schistosoma Mansoni Peroxiredoxins. purified TGR, DTNB reduction, TNB absorbance 405 nm. Potency, µM (highest dose often 114 µM), inactives show at the highest dose activity change, negative = inhibition, actives largely listed as inhibitors. 360,000 tested, 3% active. AID 485364, 2010; note: potency is the fitted concentration of half-maximal effect; % is set by controls: 0 for no effect and ±100 for the full control effect; nearly all actives have a fitted effect of over 60% in size
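First, TGR (20 nM dispensed) and NADPH were mixed with compound. Second, a 15 min room-temperature incubation followed. Third, further NADPH and then DTNB were added to start the reaction. Finally, TNB absorbance was monitored kinetically.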
Pf growth 96h = Primary qHTS for delayed death inhibitors of the malarial parasite plastid, 96 hour incubation; P. falciparum luciferase reporter growth, 96 h; Potency, µM (highest dose often 28.7 µM), for inactives: at the top dose activity change, negative = inhibition, hits mostly inhibitors; 320,000 tested, 6.9% active; AID 504834, 2011; note: potency is the fitted concentration of half-maximal effect; % is set by controls: 0 for no effect and ±100 for the full control effect
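Two-generation exposure (96 h) targets delayed-death phenotype. Reporter parasites carrying integrated firefly luciferase, in red cells at 2% hematocrit and 0.05% parasitemia final, kept at 37 C, 5% CO2; luminescence loss indicates inhibition.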
NS1 inh = qHTS Assay for Inhibitors of Influenza NS1 Protein Function; Potency, µM (highest dose often 46.1 µM), inactives show top-dose activity, positive = more growth; 270,000 tested, 0.4% active; AID 2326, 2010; calls by dose curve; note: potency is the fitted concentration of half-maximal effect; actives are rising curves; nearly all actives have a fitted effect of over 50% in size
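Growth recovery, yeast-based: influenza A NS1 expressed in S. cerevisiae causes slow growth, and suppressors are detected by OD600. The parent strain without NS1 is used as positive control.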
Shiga toxin inh = A qHTS for Small Molecule Inhibitors of Shiga Toxin. Vero cells, Shiga toxin protein synthesis inhibition reporter. inhibition, % at 38.7 µM. 290,000 tested, 9.2% active. AID 2315, 2010; in the data active = inhibition mostly above about 28%, no sharp cut-off; inactive = mostly below about 43%; note: 0% is about no effect
Pf growth 48h = Primary qHTS for delayed death inhibitors of the malarial parasite plastid, 48 hour incubation; P. falciparum luciferase growth in erythrocytes, 48 h; Potency, µM (top dose mostly 28.7 µM), for inactives: at the top dose activity change, negative = inhibition, actives largely listed as inhibitors; 310,000 tested, 5.9% active; note: potency is the fitted concentration of half-maximal effect; % is set by controls: 0 for no effect and ±100 for the full control effect
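Parasite viability was followed by luminescence of a genomically integrated firefly luciferase. Cultures held 0.1% parasitemia at 2% hematocrit (final), incubated under 5% CO2 at 37 C.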
Active calls of the source: *; i = inactive; ? = inconclusive; . = no result shown; [ ] = dose if it differs, or a comment. Unless noted, calls come from the whole dose curve; as a rule, active = well fitted curve in the direction sought with a large enough effect; inconclusive = small, poorly fitted or top-dose-only effect, or another doubt; inactive = no such curve, though single readings can be large; an effect the other way counts as inactive or inconclusive.

SMILES	CHX counter	Sm TGR inh	Pf growth 96h	NS1 inh	Shiga toxin inh	Pf growth 48h
CCCCc1ccc(NC(=O)CSCc2cc(=O)[nH][nH]2)cc1	-1.1	-2.6%	.	17.8%	20.4	-14.7%
CCCC(=O)Nc1ccc2c(c1)nc(CN1CCN(C(=O)OCC)CC1)n2C(C)C	.	6.1%	.	.	.	.
O=C(Nn1c(-c2ccc(F)cc2)nc2ccccc2c1=O)C1CCCCC1	-2.1	-5.1%	11.1%	1.5%	-10.9	.
Fc1ccc(-c2cn3cc(Cc4ccc(Cl)cc4)sc3n2)cc1	.	10.8%	.	.	.	.
CCOc1ccc(NC(=O)CN(C)C(=O)CCCc2c[nH]c3ccccc23)cc1OCC	.	-1.2%	?	.	.	10.4µM*
Cc1ccc(OCC(=O)N/N=C/c2cccc3cccnc23)cc1	-1.1	-12.3%	?	-63.5%	-33.1	30.0%
O=C(O)/C=C/C(=O)N(Cc1ccc2c(c1)OCO2)C1CC(=O)N(CCc2ccccc2)C1=O (stereo not drawn)	1.9	-16.6%	30.8%	.	-14.4	-33.9%[5.75 µM]
CC(=O)N1CCN(S(=O)(=O)c2cccc(C(=O)Nc3ccccc3N3CCCCC3)c2)CC1	.	-12.2%	?	.	.	?
C=C(C)CSc1nncn1/N=C/c1ccc(OC)cc1	55.2*	-7.8%	-0.4%	-57.1%	140.5*	9.6%
O=C(Nc1ccccc1NC(=O)c1ccco1)c1ccccc1	-13.4	1.1%	38.4%	7.5%	-6.9	5.6%
COc1ccc(C(=O)/C=C/Nc2cc(C)on2)cc1	47.1*	0.8%	-12.3%	-90.9%	64.7*	.
COc1ccc(NC(=O)COC(=O)C2CC3C=CC2C3)cc1 (stereo not drawn)	19.9*	-5.4%	72.7%	-1.7%	42.1*	46.2%
O=C(CN1C(=O)NC2(CCCCC2)C1=O)Nc1ccc2c(c1)CCC2	12.3	-1.0%	0.0%	.	21.8	-0.8%
CN(C)S(=O)(=O)c1ccc(C(=O)OCc2ccc([N+](=O)[O-])cc2)cc1	13.3*	1.8%	7.3%	7.6%	18.1	13.5%
CC1=NN(C(N)=S)C(=O)C1N=Nc1c(Cl)cc([N+](=O)[O-])cc1Cl (stereo not drawn)	18.0*	-24.9%	8.9%	-115.1%	27.4*	?
O=C(NCCN1CCOCC1)c1cc(-c2ccc(O)cc2)on1	.	.	.	-17.1%	.	.
Cc1cccc(-c2cc3nc(C)c(C)c(NCCCn4ccnc4)n3n2)c1	16.0	9.6%	?	-2.7%	27.0	1.65µM*
CCCN(CCC)C(=O)Cn1c(=O)n(Cc2ccc(C(=O)NCCc3ccc(OC)c(OC)c3)cc2)c(=O)c2ccccc21	.	-8.6%	.	.	.	.
Cc1ccc(NC(=O)Cn2c(CCC(=O)O)ccc2-c2cccs2)cc1	-2.9	25.1µM*	.	11.1%	-10.1	5.2%
CCOC(=O)c1cccc(NC(=O)COc2ccc3c(C)cc(=O)oc3c2)c1	.	-1.3%	.	.	.	.
COc1ccc(S(=O)(=O)N2CCC(C(=O)Nc3ccccc3C)CC2)c2cccnc12	7.8	-3.1%	132.1%	7.9%	7.2	.
Cn1c(/C=C/c2cccc([N+](=O)[O-])c2)nc2ccccc2c1=O	-1.6	-7.7%[57.1 µM]	?	-1.0%	-14.4	14.8%
COc1ccc(N2C(=O)C3CCCN3C2=S)cc1 (stereo not drawn)	-1.0	6.7%	?	-6.7%	-5.3	-4.9%
CC(C)(C)N(Cc1ccccc1)C(=O)c1cc2ccccc2o1	0.6	-0.6%	16.2%	2.6%	-9.8	?
CS(=O)(=O)Nc1ccc(C2=NN(S(C)(=O)=O)C(c3ccccc3)C2)cc1 (stereo not drawn)	20.4	-1.5%	135.1%	-3.8%	41.8*	24.8%
SMILES	CHX counter	Sm TGR inh	Pf growth 96h	NS1 inh	Shiga toxin inh	Pf growth 48h
CCC(C)(CC(=O)O)CC(=O)Nc1cc(C(F)(F)F)cc(C(F)(F)F)c1 (stereo not drawn)	5.8	-2.7%	-1.8%	3.7%	-4.8	12.8%
Cn1cnc([N+](=O)[O-])c1Sc1nnc(-c2cccnc2)n1C	0.7	0.447µM*	?	-3.1%	-6.4	?
O=C(CCl)Nc1ccccc1Sc1ccccc1	-1.8	?	9.28µM*	-8.1%	-8.3	.
COc1ccc(N2CCN(C(c3ccc4ncccc4c3)c3nnnn3C(C)(C)C)CC2)cc1 (stereo not drawn)	10.0	0.9%	-31.3%	.	-18.4	?
Cc1ccc2nc(C)cc(N/N=C/c3ccccc3O)c2c1	22.1*	12.7%	-4.9%	4.4%	26.9*	35.8%
CCC(C)[C@H](NC(=O)NCCCOC(C)C)C(=O)OC (stereo partly drawn)	-1.5	9.9%	11.7µM*	2.5%	0.5	-25.4%
O=C(NCCCNC(=O)c1ccco1)c1ccc(Cl)cc1	31.5*	-9.8%	-0.2%	3.5%	85.5*	51.6%
c1cc(Nc2ncnc3sc4c(c23)CCC4)ccn1	-2.0	.	13.5%	4.6%	-3.1	1.65µM*
Nn1c(SCc2ccc(F)cc2)nnc1-c1ccccn1	34.2*	-6.0%	41.9%	0.0%	67.6*	57.5%
NS(=O)(=O)c1ccc(NC(=O)CSc2nnc(NC3CC3)s2)cc1	.	-3.9%	-2.1%	.	.	-17.4%
Cc1ccc(NC(=O)COc2coc(CN3CCc4ccccc43)cc2=O)cc1Cl	.	-1.9%	22.5%	.	.	-15.8%
Cc1ccc(S(=O)(=O)NC(C)(C)CN2CCCCC2)cc1	-1.4	-16.2%	-28.4%	-0.7%	-0.7	-0.5%
Cc1ccc(CNC(=O)CCCC(=O)c2ccccc2)cc1	-0.6	-10.8%	-3.1%	-3.1%	-3.9	54.8%
COc1cccc(C2CC(c3cccs3)=NN2C(=O)CSC2=NN3CCCC(=O)N=C3S2)c1OC (stereo not drawn)	-4.3	-12.0%	0.465µM*	-11.3%	10.3	7.38µM*
Cn1nc(C(F)(F)F)c(C(=O)Nc2ccc(Cl)cc2)c1Cl	-4.6	-19.6%	-0.7%	-60.9%	-26.4	36.5%
CCNc1ccccc1CP(=O)(c1ccccc1)c1ccccc1O (stereo not drawn)	-4.1	0.501µM*	11.7µM*	20.7%	0.7	13.1µM*
COc1cc(C(=O)N/N=C/C2CC=CCC2)cc(OC)c1OC (stereo not drawn)	3.2	17.4%	27.4%	4.5%	-1.1	7.0%
CC1Cc2ccccc2N1C1=CC(=O)CCC1 (stereo not drawn)	-3.8	-7.0%	?	-4.3%	-8.7	?
CC(=O)C1=C(C)NC(SCC(=O)c2cc(Cl)ccc2Cl)=C(C#N)C1c1ccco1 (stereo not drawn)	1.1	?	9.28µM*	15.1%	-5.3	9.28µM*
COC(=O)c1ccc(NC(=O)Cc2ccccc2)cc1	49.5*	-0.8%	.	-13.9%	100.2*	113.1%
CCCn1cccc(C(=O)Nc2ccc(OC)cc2)c1=O	22.2*	-30.6%	24.9%	-8.4%	53.4	8.1%
Cc1nnc(NCCc2ccccc2)c2ccccc12	41.7*	-8.1%	34.0%	-6.3%	131.7*	114.8%
